This is an account of results in ChEMBL document CHEMBL1961873, “Compounds: GSK PKIS; Assays: Nanosyn kinase panel” (2012).

In experiment [1] the target is Serine/threonine-protein kinase pim-2 (Homo sapiens) (UniProt Q9P1W9). The note with it: at 1 µM.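 Also: each value is a mean of the inhibition measurements against the kinase.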
Experiment [2] deals with Serine/threonine-protein kinase pim-3 (Homo sapiens) (UniProt Q86V86). As to conditions: at 0.1 µM.
Experiment [3] has the same target. As to conditions: at 1 µM.
Experiment [4] deals with T1, MAP kinase-activated protein kinase 5 (Homo sapiens) (UniProt Q8IW41).
T1 sequence (whole entry): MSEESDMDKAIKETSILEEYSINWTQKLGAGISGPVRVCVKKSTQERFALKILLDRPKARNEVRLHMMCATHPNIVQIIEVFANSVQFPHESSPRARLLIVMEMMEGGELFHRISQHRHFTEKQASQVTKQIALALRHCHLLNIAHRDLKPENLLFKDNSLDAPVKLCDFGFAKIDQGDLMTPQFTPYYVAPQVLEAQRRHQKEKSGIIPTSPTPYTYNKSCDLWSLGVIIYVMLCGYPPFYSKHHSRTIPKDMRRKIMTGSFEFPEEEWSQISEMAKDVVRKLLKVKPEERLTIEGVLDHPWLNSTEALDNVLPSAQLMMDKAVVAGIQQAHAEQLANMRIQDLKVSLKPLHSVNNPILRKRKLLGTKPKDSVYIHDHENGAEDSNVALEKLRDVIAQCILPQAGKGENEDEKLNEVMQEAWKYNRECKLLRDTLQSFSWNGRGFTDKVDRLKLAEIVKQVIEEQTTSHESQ
The note with it: at 0.1 µM.

For experiment [5], the target named is T1, MAP kinase-activated protein kinase 5 (Homo sapiens). The note with it: at 1 µM.
For experiment [6], the target named is Serine/threonine-protein kinase SIK1 (Homo sapiens) (UniProt P57059). As to conditions: at 0.1 µM.
For experiment [7] the target is unchanged. As to conditions: at 1 µM.
Experiment [8] concerns the target Serine/threonine-protein kinase SIK2 (Homo sapiens) (UniProt Q9H0K1). The note with it: at 0.1 µM.
Experiment [9] shares this target. As to conditions: at 1 µM.
Experiment [10] has as its target T2, Serine/threonine-protein kinase TBK1 (Homo sapiens) (UniProt Q9UHD2).
T2 sequence (whole entry): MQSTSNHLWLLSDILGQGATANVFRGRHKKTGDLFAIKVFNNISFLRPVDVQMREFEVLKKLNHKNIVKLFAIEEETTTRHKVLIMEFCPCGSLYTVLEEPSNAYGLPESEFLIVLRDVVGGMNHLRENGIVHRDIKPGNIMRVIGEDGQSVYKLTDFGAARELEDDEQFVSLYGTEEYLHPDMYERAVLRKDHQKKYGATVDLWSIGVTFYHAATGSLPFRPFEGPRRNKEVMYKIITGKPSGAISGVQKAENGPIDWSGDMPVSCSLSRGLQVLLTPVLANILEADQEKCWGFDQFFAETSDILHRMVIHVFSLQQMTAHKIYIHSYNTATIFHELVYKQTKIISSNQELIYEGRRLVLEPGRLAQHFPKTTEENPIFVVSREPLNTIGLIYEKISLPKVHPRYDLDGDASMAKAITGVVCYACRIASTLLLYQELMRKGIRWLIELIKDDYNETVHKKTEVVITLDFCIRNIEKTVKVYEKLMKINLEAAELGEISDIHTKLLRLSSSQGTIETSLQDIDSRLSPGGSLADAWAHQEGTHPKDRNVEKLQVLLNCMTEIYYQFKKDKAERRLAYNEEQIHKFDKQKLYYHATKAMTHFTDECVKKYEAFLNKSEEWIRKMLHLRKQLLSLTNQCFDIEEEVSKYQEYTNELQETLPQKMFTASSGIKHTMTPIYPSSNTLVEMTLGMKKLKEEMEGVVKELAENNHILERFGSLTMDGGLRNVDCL
The note with it: at 0.1 µM.

For experiment [11], the target named is T2, Serine/threonine-protein kinase TBK1 (Homo sapiens). The note with it: at 1 µM.
Experiment [12] concerns the target T3, Testis-specific serine/threonine-protein kinase 1 (Homo sapiens) (UniProt Q9BXA7).
T3 sequence (whole entry): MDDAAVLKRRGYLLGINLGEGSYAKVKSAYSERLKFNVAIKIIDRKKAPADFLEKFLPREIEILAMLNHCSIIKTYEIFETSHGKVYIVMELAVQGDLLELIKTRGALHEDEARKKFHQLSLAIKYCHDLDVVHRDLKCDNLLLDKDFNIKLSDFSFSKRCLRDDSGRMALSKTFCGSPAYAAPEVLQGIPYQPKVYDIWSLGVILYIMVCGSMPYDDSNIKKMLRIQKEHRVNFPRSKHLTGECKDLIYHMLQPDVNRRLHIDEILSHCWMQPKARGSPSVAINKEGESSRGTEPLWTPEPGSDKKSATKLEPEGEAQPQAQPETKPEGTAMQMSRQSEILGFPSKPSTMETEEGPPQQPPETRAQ
As to conditions: at 0.1 µM.

The target in experiment [13] is T3, Testis-specific serine/threonine-protein kinase 1 (Homo sapiens). As to conditions: at 1 µM.
Experiment [14] concerns the target T4, Testis-specific serine/threonine-protein kinase 2 (Homo sapiens) (UniProt Q96PF2).
T4 sequence (whole entry): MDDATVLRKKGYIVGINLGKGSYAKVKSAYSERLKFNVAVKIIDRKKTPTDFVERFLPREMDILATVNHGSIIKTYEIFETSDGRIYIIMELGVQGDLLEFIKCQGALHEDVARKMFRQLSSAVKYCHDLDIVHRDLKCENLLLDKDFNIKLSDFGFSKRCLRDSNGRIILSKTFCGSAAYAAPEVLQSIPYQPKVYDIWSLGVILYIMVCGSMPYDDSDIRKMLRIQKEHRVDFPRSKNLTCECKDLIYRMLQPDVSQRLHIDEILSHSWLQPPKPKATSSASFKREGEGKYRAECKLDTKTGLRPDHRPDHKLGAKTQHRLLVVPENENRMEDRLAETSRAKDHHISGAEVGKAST
The note with it: at 0.1 µM.

For experiment [15], the target named is T4, Testis-specific serine/threonine-protein kinase 2 (Homo sapiens). As to conditions: at 1 µM.
Experiment [16] concerns the target Casein kinase I isoform alpha (Homo sapiens) (UniProt P48729). As to conditions: at 0.1 µM.
The target is the same in experiment [17]. The note with it: at 1 µM.
Experiment [18] has as its target Casein kinase I isoform gamma-1 (Homo sapiens) (UniProt Q9HCP0). As to conditions: at 0.1 µM.
Experiment [19] has the same target. As to conditions: at 1 µM.
The target of experiment [20] is Casein kinase I isoform gamma-2 (Homo sapiens) (UniProt P78368). As to conditions: at 0.1 µM.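 Also: values are mean inhibition figures reported as part of the GSK PKIS dataset.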
Chain of Casein kinase I isoform gamma-2 (Homo sapiens) (P78368 whole entry, looked up, canonical isoform): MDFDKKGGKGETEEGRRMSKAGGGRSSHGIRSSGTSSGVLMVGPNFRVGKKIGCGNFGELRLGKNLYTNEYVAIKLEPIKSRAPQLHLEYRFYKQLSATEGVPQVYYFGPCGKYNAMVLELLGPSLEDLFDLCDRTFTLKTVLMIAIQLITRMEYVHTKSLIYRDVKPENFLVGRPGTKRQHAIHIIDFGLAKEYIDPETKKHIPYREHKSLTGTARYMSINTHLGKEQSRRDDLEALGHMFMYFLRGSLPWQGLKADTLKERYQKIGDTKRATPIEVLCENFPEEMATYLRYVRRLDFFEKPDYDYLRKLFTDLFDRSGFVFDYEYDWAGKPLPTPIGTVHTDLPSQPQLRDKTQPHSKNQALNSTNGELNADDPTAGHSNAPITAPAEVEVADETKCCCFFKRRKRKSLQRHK

Chain of Serine/threonine-protein kinase pim-2 (Homo sapiens) (Q9P1W9 whole entry, looked up): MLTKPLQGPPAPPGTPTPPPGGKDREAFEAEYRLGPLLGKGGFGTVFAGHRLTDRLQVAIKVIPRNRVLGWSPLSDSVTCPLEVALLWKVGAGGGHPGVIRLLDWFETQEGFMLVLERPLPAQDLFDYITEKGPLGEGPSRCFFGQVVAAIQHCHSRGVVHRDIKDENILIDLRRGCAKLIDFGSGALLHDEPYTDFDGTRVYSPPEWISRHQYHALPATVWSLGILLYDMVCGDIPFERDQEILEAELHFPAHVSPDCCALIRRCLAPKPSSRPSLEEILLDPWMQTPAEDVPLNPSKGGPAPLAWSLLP
Chain of Casein kinase I isoform gamma-1 (Homo sapiens) (Q9HCP0 whole entry, looked up, canonical isoform): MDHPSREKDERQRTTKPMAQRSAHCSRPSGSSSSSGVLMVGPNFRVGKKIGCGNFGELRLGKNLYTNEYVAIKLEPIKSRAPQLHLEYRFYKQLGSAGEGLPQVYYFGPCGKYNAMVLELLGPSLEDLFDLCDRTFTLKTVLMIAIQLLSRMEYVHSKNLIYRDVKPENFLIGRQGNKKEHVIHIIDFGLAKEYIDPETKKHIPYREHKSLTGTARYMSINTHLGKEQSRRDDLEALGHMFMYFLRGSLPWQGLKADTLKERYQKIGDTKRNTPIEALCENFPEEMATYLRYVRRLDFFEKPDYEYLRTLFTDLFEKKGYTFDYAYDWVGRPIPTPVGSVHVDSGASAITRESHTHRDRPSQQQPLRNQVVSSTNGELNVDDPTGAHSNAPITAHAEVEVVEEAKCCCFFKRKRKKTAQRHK
Chain of Serine/threonine-protein kinase SIK2 (Homo sapiens) (Q9H0K1 whole entry, looked up): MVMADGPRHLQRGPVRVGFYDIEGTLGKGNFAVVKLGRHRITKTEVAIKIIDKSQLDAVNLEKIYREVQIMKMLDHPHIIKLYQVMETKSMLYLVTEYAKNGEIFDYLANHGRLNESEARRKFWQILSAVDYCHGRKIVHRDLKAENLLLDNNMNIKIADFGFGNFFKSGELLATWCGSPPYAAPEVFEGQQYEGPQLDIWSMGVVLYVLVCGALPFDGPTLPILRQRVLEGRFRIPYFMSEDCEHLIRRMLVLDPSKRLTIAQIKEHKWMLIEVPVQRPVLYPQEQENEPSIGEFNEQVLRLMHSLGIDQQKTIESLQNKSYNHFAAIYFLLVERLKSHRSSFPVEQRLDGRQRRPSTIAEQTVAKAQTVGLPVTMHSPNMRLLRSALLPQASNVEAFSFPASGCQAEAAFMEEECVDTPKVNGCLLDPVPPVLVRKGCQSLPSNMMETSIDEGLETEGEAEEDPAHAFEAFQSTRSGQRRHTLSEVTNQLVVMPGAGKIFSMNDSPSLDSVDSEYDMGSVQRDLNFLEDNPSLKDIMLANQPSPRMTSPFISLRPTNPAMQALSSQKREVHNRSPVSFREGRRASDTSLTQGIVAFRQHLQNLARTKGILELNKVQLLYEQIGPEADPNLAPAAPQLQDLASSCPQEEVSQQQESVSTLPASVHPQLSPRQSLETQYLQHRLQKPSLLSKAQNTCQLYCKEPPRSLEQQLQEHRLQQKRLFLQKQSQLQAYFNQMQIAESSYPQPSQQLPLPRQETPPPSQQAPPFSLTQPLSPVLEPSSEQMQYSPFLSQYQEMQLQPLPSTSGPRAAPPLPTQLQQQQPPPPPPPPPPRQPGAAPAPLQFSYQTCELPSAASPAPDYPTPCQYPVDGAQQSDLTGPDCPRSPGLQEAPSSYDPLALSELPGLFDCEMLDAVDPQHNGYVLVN
Chain of Serine/threonine-protein kinase SIK1 (Homo sapiens) (P57059 whole entry): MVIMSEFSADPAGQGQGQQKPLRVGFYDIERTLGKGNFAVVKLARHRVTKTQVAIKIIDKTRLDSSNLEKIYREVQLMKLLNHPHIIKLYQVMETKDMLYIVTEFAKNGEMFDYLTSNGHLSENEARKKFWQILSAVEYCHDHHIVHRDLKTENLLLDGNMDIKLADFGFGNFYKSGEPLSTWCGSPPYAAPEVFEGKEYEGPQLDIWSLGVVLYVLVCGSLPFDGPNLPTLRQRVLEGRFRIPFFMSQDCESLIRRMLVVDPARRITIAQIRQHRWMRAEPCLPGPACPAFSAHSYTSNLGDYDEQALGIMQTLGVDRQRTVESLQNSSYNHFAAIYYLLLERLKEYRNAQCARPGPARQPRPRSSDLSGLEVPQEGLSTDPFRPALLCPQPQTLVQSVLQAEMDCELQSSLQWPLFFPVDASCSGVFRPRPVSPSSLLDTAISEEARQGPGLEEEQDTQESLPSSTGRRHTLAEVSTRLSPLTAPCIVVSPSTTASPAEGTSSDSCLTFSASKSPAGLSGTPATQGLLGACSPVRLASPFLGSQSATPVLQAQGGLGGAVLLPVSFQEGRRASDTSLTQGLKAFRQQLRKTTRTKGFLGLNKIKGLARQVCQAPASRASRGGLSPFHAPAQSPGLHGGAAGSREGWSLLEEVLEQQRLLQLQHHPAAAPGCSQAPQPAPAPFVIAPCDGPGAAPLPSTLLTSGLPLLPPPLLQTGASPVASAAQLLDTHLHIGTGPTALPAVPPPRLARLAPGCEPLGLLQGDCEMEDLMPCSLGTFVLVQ
Chain of Casein kinase I isoform alpha (Homo sapiens) (P48729 2-337 limits assumed): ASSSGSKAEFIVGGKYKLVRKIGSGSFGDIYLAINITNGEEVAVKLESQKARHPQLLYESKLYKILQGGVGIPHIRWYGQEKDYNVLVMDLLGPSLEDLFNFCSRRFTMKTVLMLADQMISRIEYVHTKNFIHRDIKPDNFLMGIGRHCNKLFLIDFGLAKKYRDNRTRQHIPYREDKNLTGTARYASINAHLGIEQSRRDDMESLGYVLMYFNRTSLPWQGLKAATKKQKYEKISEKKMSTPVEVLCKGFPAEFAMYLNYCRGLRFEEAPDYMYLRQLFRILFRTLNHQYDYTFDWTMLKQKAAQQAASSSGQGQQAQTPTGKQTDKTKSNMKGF

One may read the inhibition as the relative decrease from the control value, in per cent. As for `COc1ccc(-c2oc3ncnc(N)c3c2-c2ccc(NC(=O)Nc3cc(C(F)(F)F)ccc3F)cc2)cc1`, the inhibition came out at 1.06% in experiment [1]; 0.37% in experiment [2]; 5% in experiment [3]; 2.58% in experiment [4]; 4.28% in experiment [5]; 6.56% in [6]. Also, the inhibition amounted to 14.4% in experiment [7]; 11.9% in experiment [8]; 10.7% in [9]; 1.47% in [10]; 3.95% in [11]; 4.93% in [12]. The inhibition stood at 5.3% in experiment [13]; 3.63% in [14]; 3.45% in [15]; 3.27% in experiment [16]; 3.17% in [17]; 2.43% in experiment [18]. For the same compound, the inhibition in experiment [19] is 3.7%; in [20], 2.18%.

On to `CC(=O)Nc1cccc(C#Cc2cncnc2Nc2ccc(OCc3cccc(F)c3)c(Cl)c2)c1`, for which the inhibition is 1.31% in experiment [1]; 2.57% in [2]; -1.69% in experiment [3]; 0.16% in [4]; -0.79% in experiment [5]; 4.24% in experiment [6]. For the same compound, the inhibition in experiment [7] stood at 2.15%; in experiment [8] it was 1.42%; in [9], 1.44%; in experiment [10] it was 1.95%; in [11], 3.45%; in experiment [12] it was 1.34%. Further, the inhibition in experiment [13] was 0.24%; in [14], 0.06%; in experiment [15], -1.88%; in experiment [16] it was -1.79%; in experiment [17], 3.28%; in experiment [18] it was 2.22%. Further, the figures for the inhibition in [19] and in experiment [20] were 2% and 0.52%, respectively.

`FC(F)(F)c1cccc(-c2nn3ncccc3c2-c2ccnc(Nc3ccc4c(c3)OCCO4)n2)c1`: the inhibition in experiment [1] is 0.66%; in experiment [2], -1.58%; in [3] it was -2.3%; in experiment [4], 0.49%; in [5], -0.29%; in [6] it was 3.06%. In addition, the inhibition in [7] amounted to 6.62%; in experiment [8], 3.42%; in experiment [9] it was 6.02%; in experiment [10] it was 0.3%; in [11] it was 2.28%; in experiment [12] it was 2.75%. The inhibition in [13] was 1.2%; in [14], -0.07%; in [15], -1.1%; in experiment [16], 1.53%; in [17], 4.39%; in [18] it was 2.58%. The figures for the inhibition in experiment [19] and in [20] were 4.21% and 1.92%, respectively.

Take `COc1cccc(-c2c[nH]c3c(N/N=C/c4ccncc4)ncnc23)c1`: the inhibition in experiment [1] is 1.1%; in [2], 0.71%; in experiment [3], 2.78%; in experiment [4], 0.16%; in experiment [5], -1.66%; in experiment [6], 10.7%. In addition, the inhibition in [7] stood at 48.9%; in experiment [8], 28.6%; in [9], 67.4%; in experiment [10], 3.26%; in experiment [11], 34.6%; in experiment [12], 1.82%. Also, the inhibition in experiment [13] is -0.71%; in experiment [14], 0.73%; in experiment [15] it was -2.11%; in experiment [16], 5.65%; in [17], 7.98%; in experiment [18] it was 1.21%. In addition, the inhibition in experiment [19] is 4.05%; in experiment [20] it was 0.6%.

On to `Cc1ccc2c(-c3ccnc(Nc4ccccc4)n3)c(-c3ccc(F)cc3)nn2n1`, for which the inhibition was 0.72% in experiment [1]; -1.46% in experiment [2]; -3.61% in experiment [3]; 0.87% in [4]; -0.35% in experiment [5]; 1.9% in [6]. The inhibition in [7] came to 24.1%; in experiment [8], 13.3%; in [9], 33.2%; in experiment [10], 1.85%; in [11], 2.79%; in experiment [12], 2.68%. The inhibition in experiment [13] was 0.03%; in [14], 2.66%; in experiment [15], -2.67%; in experiment [16], 33.6%; in [17] it was 70.7%; in experiment [18], 5.48%. The figures for the inhibition in experiment [19] and in experiment [20] were 32% and 5.54%, respectively.

`O=C(Nc1n[nH]c2cc(-c3ccc(F)cc3)ccc12)C1CC1`: the inhibition was 1.49% in [1]; 0.08% in [2]; 0.99% in [3]; 1.06% in [4]; 5.12% in experiment [5]; 4.89% in [6]. Besides, the inhibition in experiment [7] came out at 6.8%; in experiment [8] it was 5.76%; in experiment [9], 7.9%; in experiment [10], 2.6%; in [11], 5.39%; in experiment [12], 3.31%. Moreover, the inhibition was determined as 2.06% in experiment [13]; 2.29% in experiment [14]; 0.97% in experiment [15]; 2.37% in experiment [16]; 7.14% in experiment [17]; 2.86% in experiment [18]. Moreover, the results for the inhibition in experiment [19] and in experiment [20] were 3.21% and 2.45%, respectively.

As to `c1ccc(-c2nc3n(c2-c2ccc4c(c2)OCO4)CCC3)nc1`, the inhibition in [1] is 0.83%; in experiment [2] it was 0.35%; in experiment [3] it was 1.07%; in experiment [4], 0.81%; in experiment [5] it was 0.42%; in [6], 2.02%. For the same compound, the inhibition in experiment [7] stood at 4.54%; in experiment [8] it was 0.11%; in experiment [9], 3.1%; in experiment [10], 1%; in [11], 2.71%; in experiment [12] it was 0.83%. For the same compound, the inhibition in experiment [13] is -0.01%; in experiment [14], 0.79%; in experiment [15], 0.57%; in [16], 22.2%; in [17], 60.1%; in [18] it was 1.06%. The inhibition in [19] amounted to 2.79%; in experiment [20] it was 1.64%.
